The nature of assay [1]: A549 cell viability effects, profiling panel, calcein-AM fluorescence, 48 h, basal (AID 1162). The note with it: higher = more signal.
A short description of assay [2]: adipocyte viability effects, profiling panel, cell-based, 3T3-L1 adipocytes, calcein-AM fluorescence, 48 h, basal (AID 1163). To be noted: 3T3-L1 adipocytes viability, higher = more signal.
Assay [3] can be described thus: HepG2 cell viability effects, profiling panel, calcein-AM fluorescence, 48 h, basal (AID 1164). To be noted: higher = more signal.
The nature of assay [4]: MM1S cell viability effects, profiling panel, calcein-AM fluorescence, 48 h, basal (AID 1165).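 Note: viability of MM1S multiple myeloma cells under basal unstimulated conditions.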 The note with it: higher = more signal.
Assay [5] in a line: basal RPMI8226 viability, no added stimulus, profiling panel, cell-based, calcein-AM fluorescence, 48 h, PK04 Diversity Set (AID 1166).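 Note: cells grown under basal conditions without added stimulus.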 To be noted: RPMI8226 myeloma viability, higher = more signal.
Assay [6] can be described thus: basal HepG2 mitochondrial membrane potential changes, profiling panel, cell-based, JC-1 fluorescence, 24 h, 100 nL compound (AID 1167). The note with it: higher = more signal.
A short description of assay [7]: basal 3T3-L1 adipocyte mitochondrial potential changes, profiling panel, cell-based, JC-1 fluorescence, 3T3-L1 adipocytes, 24 h, 100 nL compound (AID 1168). The note with it: JC-1 mitochondrial fluorescence, higher = more signal, called active from +8 up or from −8 down.
Assay [8] can be described thus: basal RPMI8226 mitochondrial membrane potential changes, profiling panel, cell-based, JC-1 fluorescence, 24 h, 100 nL compound (AID 1169). To be noted: RPMI8226 myeloma, JC-1 mitochondrial potential fluorescence, higher = more signal.
Assay [9] can be described thus: basal MM1S mitochondrial membrane potential changes, profiling panel, cell-based, JC-1 fluorescence, 24 h, 100 nL compound (AID 1170). The note with it: higher = more signal.
The nature of assay [10]: A549 lung cancer cell viability effects, profiling panel, resazurin fluorescence, 24 h, PK04 Diversity Set (AID 1171). The note with it: higher = more signal, called active from +8 up or from −8 down. For orientation: Resazurin is reduced to fluorescent resorufin, in cell work by metabolically active cells.

We go through 16 compounds from PubChem BioAssay.

Calls of active or inactive are those of the source.
Note: test concentration not given here.

On to `O=C1C2C=CC(C(O)c3ccco3)N(Nc3ccccc3)C2C(=O)N1c1ccccc1` (stereo not given), for which the z-score was 0.133 in [1]; -1.03 in assay [2]; 0.473 in [3]; 0.249 in assay [4]; 0.458 in assay [5]; -0.45 in [6]. Also, the z-score in assay [7] is 0.255 (inactive); in [8], -0.364; in [9], -0.267; in assay [10], 0.649 (inactive).

As for `O=C1O[C@H](c2ccccc2)[C@H](c2ccccc2)N2[C@H]1[C@@H](C(=O)Nc1nc3ccccc3s1)[C@]1(C(=O)Nc3ccc(C#CC4=CCCCC4)cc31)[C@H]2c1ccc(O)cc1`, the z-score in [1] is 0.397; in assay [2], -0.197; in assay [3] it was 0.992; in assay [4] it was -1.01; in assay [5], -2.01; in assay [6], -2.82. The z-score in [7] was -0.216 (inactive); in [8], -0.886; in assay [9], -0.991; in assay [10], 0.229 (inactive).

With `C=C(COC)/C(=C/C[C@@H](OC(C)=O)c1ccc(CO)o1)c1cc(C(=O)OC)ccc1OC`, the z-score in assay [1] was -0.109; in assay [2], -0.461; in assay [3], 0.322; in assay [4] it was -0.425; in assay [5] it was -0.0799; in assay [6], 0.0492. The z-score in [7] was 0.208 (inactive); in assay [8], -0.726; in [9], -0.927; in assay [10], 0.072 (inactive).

Take `COc1cc(NN2C(C(O)c3ccc(I)cc3)C=CC3C(=O)N(c4ccccc4)C(=O)C32)cc(OC)c1OC` (stereo not given): the z-score in assay [1] is -0.844; in [2], -0.294; in [3] it was -0.683; in [4], -0.344; in assay [5], -1.4; in assay [6] it was -1.14. For the same compound, the z-score in [7] is -1.46 (inactive); in assay [8] it was -0.786; in assay [9], -1.4; in assay [10] it was -0.749 (inactive).

Consider `O=C(N1CCOCC1)[C@@]1(CCS(=O)(=O)c2ccccc2)N=C(c2ccc(OCCCO)cc2)O[C@H]1c1ccccc1`, for which the z-score in assay [1] is 0.723; in [2], -0.614; in [3], 0.491; in assay [4] it was 0.201; in assay [5], 0.614; in [6] it was 0.271. Further, the z-score in assay [7] is -0.277 (inactive); in [8], -0.489; in assay [9], -0.617; in assay [10], -0.223 (inactive).

Consider `COc1ccc(NC(=O)O[C@H]2[C@@H]3OC(=O)[C@H](Cc4cccc(Br)c4)C/C=C/C[C@@H](Cc4cccc(Br)c4)C(=O)O[C@H]3[C@@H](OC)O[C@@H]2CO)cc1`, for which the z-score in [1] is -0.102; in assay [2], -0.226; in assay [3], 0.323; in assay [4], -1.14; in assay [5], -0.153; in assay [6], 1.6. Moreover, the z-score in [7] is -0.483 (inactive); in [8], -0.897; in [9], 0.329; in assay [10], -0.981 (inactive).

Turning to `COCCOC(=O)N1C(=O)[C@@]2(c3cc(C#CCCO)ccc31)[C@H](c1ccccc1OCCO)N1[C@H](c3ccccc3)[C@H](c3ccccc3)OC(=O)[C@H]1[C@@H]2C(=O)N1CCCCCCC1`, the z-score in assay [1] was 0.66; in [2] it was 0.961; in [3] it was 1.03; in assay [4], 0.115; in assay [5], -0.004; in assay [6] it was 0.454. Moreover, the z-score is 0.339 (inactive) in assay [7], -0.155 in assay [8], -1.31 in assay [9] and 0.596 (inactive) in assay [10].

Regarding `COCC1=C2[C@@H](CCc3ccccc3)OB(O)C[C@@H]2[C@@H]2C(=O)N(C)C(=O)[C@@H]2C1`, the z-score is -0.0482 in assay [1]; -0.184 in assay [2]; -0.187 in [3]; -0.145 in [4]; -0.126 in assay [5]; -1.54 in assay [6]. The z-score was 0.176 (inactive) in assay [7], -0.0658 in assay [8], -0.239 in [9] and -0.425 (inactive) in [10].

For `COCCCNC(=O)[C@@]1(c2ccc([N+](=O)[O-])cc2)CC(=O)N(CC23CC4CC(CC(C4)C2)C3)[C@@H]1c1ccc(CO)cc1I`, the z-score in assay [1] is -1.28; in assay [2], -0.64; in assay [3], -2.75; in [4] it was -3.75; in assay [5], -4.35; in assay [6], 2.16. For the same compound, the z-score in assay [7] was -1.23 (inactive); in assay [8], -1.02; in assay [9], -1.81; in assay [10] it was -2.76 (inactive).

On to `NCCCCCNC(=O)[C@H]1C[C@H]2C(=O)N[C@@H](Cc3ccccc3)C(=O)N2[C@H]1c1ccc(O)cc1`, for which the z-score was 0.422 in [1]; 0.774 in [2]; -0.642 in assay [3]; 0.309 in assay [4]; 0.141 in assay [5]; -0.746 in [6]. Further, the z-score was -0.595 (inactive) in [7], -0.135 in [8], -0.378 in assay [9] and 0.107 (inactive) in [10].

In the case of `COc1ccc([Si](C)(C)[C@H]2[C@H](CC(=O)N3Cc4ccccc4C[C@H]3CO)O[C@@]3(C(=O)N(Cc4ccc(N5C(=O)c6cccc7cccc5c67)cc4)c4ccccc43)[C@@H]2C)cc1`, the z-score is -0.0678 in assay [1]; 0.314 in assay [2]; 0.898 in [3]; -0.769 in assay [4]; -0.874 in assay [5]; 2.5 in assay [6]. Besides, the z-score in assay [7] is -0.178 (inactive); in [8] it was -1.22; in assay [9], -0.862; in assay [10], 0.0918 (inactive).

On to `[N-]=[N+]=Nc1ccccc1C[C@@]1(C(=O)O)N=C(c2ccc(OCCCO)cc2)O[C@@H]1c1ccccc1N=[N+]=[N-]`, for which the z-score in assay [1] is -0.404; in [2] it was -0.115; in assay [3] it was -0.36; in assay [4], -2.44; in assay [5], -2.44; in assay [6], -2.37. The z-score in assay [7] was -0.74 (inactive); in [8], -0.56; in assay [9], -0.739; in assay [10], 0.13 (inactive).

As for `CCCCNC(=O)c1ccc(C#C[Si](C(C)C)(C(C)C)C(C)C)c(OC(C)=O)c1`, the z-score in assay [1] was -0.487; in assay [2], 0.95; in assay [3], -2.45; in [4] it was -2.22; in assay [5], -4.09; in assay [6], -2.34. Also, the z-score in [7] is -0.281 (inactive); in assay [8] it was -1.1; in assay [9], -1.04; in assay [10], -0.363 (inactive).

In the case of `CCOC(=O)C[C@H]1[C@H](OC(=O)c2ccc(-c3ccccc3)cc2)[C@@H](NC(=O)Cc2ccc(OC)cc2)c2cc(OCCCO)ccc2N1C(=O)Cc1ccc(OC)cc1`, the z-score in [1] is 0.368; in assay [2], 0.0052; in [3], 0.834; in assay [4], 0.191; in assay [5], -0.102; in [6] it was 2.01. For the same compound, the z-score was 0.262 (inactive) in [7], -0.198 in [8], -0.128 in [9] and 0.207 (inactive) in [10].

Take `NC(=O)N1C(=O)C2C(C1=O)C1C=C(CCCO)C2C(C2CC2)N1Cc1cccc(OC(F)(F)F)c1` (stereo not given): the z-score in [1] was -0.307; in [2], 0.0635; in assay [3], 0.801; in [4] it was -2.82; in assay [5], 0.0097; in [6], -0.348. In addition, the z-score was 0.418 (inactive) in assay [7], 0.191 in [8], 0.645 in [9] and -0.334 (inactive) in [10].

As for `CC(C)[C@H]1NC(=O)[C@@]23C(=O)N[C@@H](Cc4ccccc4)C2[C@H](C)[C@@]2(C)O[C@H]2C3/C=C/CCC/C=C/CNC(=O)[C@H](Cc2ccccc2)NC1=O` (stereo not given in full), the z-score was -0.315 in assay [1]; 0.532 in assay [2]; 0.304 in [3]; -0.837 in assay [4]; -1.6 in assay [5]; 1.18 in assay [6]. Also, the z-score in assay [7] was -0.499 (inactive); in assay [8], -0.157; in assay [9] it was 1.84; in assay [10], -1.25 (inactive).
